Screens deposited in PubChem BioAssay by several laboratories.
BaF3 tox: reduces parental Ba/F3 cell viability, JAK2V617F counter-screen; inhibition, % at 5.6 µM; 220,000 tested, 1.1% active; CellTiter-Glo ATP luminescence; AID 1486;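 active means inhibition above a per-campaign cutoff, the mean inhibition of all tested compounds plus 3 SD, cut at about 27% in these data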;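 further: 0% = DMSO wells and 100% = JAK Inhibitor I control wells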
KLF5 inh: inhibitors of KLF5 expression | inhibition, % at 5 µM | 290,000 tested, 0.23% active | AID 1700 | DLD-1 KLF5 promoter-luciferase reporter, luminescence;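 active means inhibition above a per-plate limit of that plate's mean compound inhibition plus 3 SD, cut at about 60% in these data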;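 further: 0% = DMSO wells and 100% = LY294002 at 200 µM; higher means less KLF5 promoter-driven luciferase light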
IEC-6 tox-1: kills IEC-6 intestinal cells in KLF5 counter-screen; IEC-6 cytotoxicity, luminescence viability; inhibition, % at 5 µM; 290,000 tested, 0.78% active; AID 1825; in the data active means inhibition above about 22%;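 further: 0% = plate median of test compound wells and 100% = cytotoxic reference compound wells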
Ba/F3 V617F tox: lowers viability of Ba/F3 cells expressing EpoR and JAK2V617F | ATP luminescence | 220,000 tested, 1.1% active | AID 1446 | inhibition, % at 5.6 µM;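 active means inhibition above the campaign mean plus 3 SD over all tested compounds, cut at about 24% in these data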;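 further: cytokine-independent growth of Ba/F3 cells driven by EpoR plus mutant JAK2; 0% = DMSO-treated cells and 100% = JAK inhibitor I control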
APP 5UTR inh: APP translation inhibition. 190,000 tested, 0.82% active. inhibition, % at 2 µM. AID 1285. SH-SY5Y APP 5'UTR-luciferase reporter, luminescence;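 active means inhibition above a set limit, derived from the sample mean plus 3 SD, cut at about 45% in these data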
KLF5 inh confirm: confirmation of KLF5 inhibitors; shares compounds with KLF5 inh; DLD-1 KLF5 promoter firefly luciferase reporter, luminescence; inhibition, % at 4 µM; 610 tested, 79% active; AID 1834;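 active means inhibition above a set limit taken from the earlier primary screen, cut at about 63% in these data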;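 further: 0% = DMSO wells and 100% = LY294002 at 200 µM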
IEC-6 tox-2: rat IEC-6 cytotoxicity, KLF5 inhibitor counter-screen; shares compounds with KLF5 inh; IEC-6 rat intestinal cells, viability luminescence; inhibition, % at 4 µM; 610 tested, 56% active; AID 1905; in the data active means inhibition above about 23%;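 further: cells exposed to compounds for 48 hours before viability read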
An asterisk follows results filed as active; nt = no result shown. Sampled rows, rich in hits. Any-hit rate of the full collection: about 1.8%.

SMILES	BaF3 tox	KLF5 inh	IEC-6 tox-1	Ba/F3 V617F tox	APP 5UTR inh	KLF5 inh confirm	IEC-6 tox-2
CC(C)(C)C(=O)Nc1ccc(NC(=O)c2ccco2)nc1	nt	94*	2	nt	nt	102*	9
COc1cc(CNc2ccc(S(N)(=O)=O)cc2)ccc1OCC(=O)NC1CCCCC1	4	75*	-8	2	13	-12	8
O=C(N/N=C/c1cccs1)c1cc(-c2ccncc2)nc2ccccc12	73*	75*	72*	69*	95*	83*	60*
CCOC(=O)c1sc(NC(=O)c2cc3ccccc3o2)nc1C	2	82*	6	4	-116	62*	-4
O=C(c1ccc([N+](=O)[O-])o1)N1CCc2ccccc2C1	-1	-26	-1	-1	nt	nt	nt
O=S(=O)(NCC(c1cccnc1)N1CCN(Cc2ccccc2)CC1)c1cc(F)ccc1F (stereo unspecified)	nt	-12	-6	nt	nt	nt	nt
Cc1c(/C(O)=C2/C(=O)C(=O)N(CCN3CCOCC3)C2c2ccccn2)cnn1-c1ccccc1 (stereo unspecified)	5	69*	1	1	-15	36	4
COc1cccc(/C=N/Nc2nccnc2Cl)c1O	94*	104*	7	95*	51*	90*	-4
Cc1ccc(C2/C(=C(/O)c3cnn(-c4ccccc4)c3C)C(=O)C(=O)N2CCCN2CCOCC2)o1 (stereo unspecified)	-3	-17	-2	0	nt	nt	nt
CCCCC(=O)NC(c1ccc(N(CC)CC)cc1)c1ccc2cccnc2c1O (stereo unspecified)	nt	68*	11	nt	nt	85*	44*
Nc1nc2c(Cl)ccc(Cl)c2s1	5	-18	1	2	6	nt	nt
CCCC(=O)NC(c1ccc(Cl)cc1Cl)c1ccc2cccnc2c1O (stereo unspecified)	nt	82*	19	nt	nt	82*	53*
CCNc1nc(NC(C)C)nc(OCC)n1	8	4	1	4	-8	nt	nt
CC1=CC(C)(C)N(C(=O)CCl)c2cc(C)ccc21	9	2	-3	3	-13	nt	nt
C=CCn1c(O)c(N=NC(=S)Nc2ccccc2C)c2cc(S(=O)(=O)N3CCOCC3)ccc21	8	3	9	0	34	nt	nt
O=C(NCc1cccc(C(F)(F)F)c1)c1ccc(=O)[nH]c1	nt	-18	-10	nt	nt	nt	nt
O=C1CCCc2nc3c(cc21)C(O)Oc1ccccc1-3 (stereo unspecified)	-2	110*	2	-2	-10	-4	5
O=C1CCCCC1Sc1nnc(-c2ccc3c(c2)OCO3)o1 (stereo unspecified)	8	66*	6	5	-178	40	-2
COc1ccc(CC(=O)Nc2cccc3c2CCCC3)cc1	nt	-3	4	nt	nt	nt	nt
O=c1cnnc(N/N=C/c2ccccn2)[nH]1	51*	76*	8	41*	nt	72*	50*
CCN=C1S/C(=C\c2sccc2C)C(=O)N1CC	1	7	-6	-6	-41	nt	nt
Cc1cc(/C=N/Nc2ncnc(N)c2[N+](=O)[O-])c(C)n1-c1ccccc1	3	67*	7	2	nt	97*	4
O=C(Nc1nccs1)c1cc2c(s1)CCCCC2	7	75*	9	-1	-37	70*	-1
C=CCn1c(CSc2ccccc2[N+](=O)[O-])n[nH]c1=S	nt	-23	6	nt	nt	nt	nt
CCOC(=O)C1CCCCN1S(=O)(=O)c1ccc2c(c1)CC(C)N2C(=O)C1CCC1 (stereo unspecified)	nt	-24	1	nt	nt	nt	nt
SMILES	BaF3 tox	KLF5 inh	IEC-6 tox-1	Ba/F3 V617F tox	APP 5UTR inh	KLF5 inh confirm	IEC-6 tox-2
CCN1C=CC(=C2C(=O)c3ccccc3C2=O)C=C1	14	87*	12	6	70*	96*	9
COc1ccc(Nc2cc(C)nc3ccccc23)cc1	2	5	20	2	5	nt	nt
CCOC(=O)c1sc(NC(=O)c2ccc3ncsc3c2)nc1C	-2	94*	-3	-4	-83	75*	3
O=C(N/N=C/c1cc(Cl)ccc1O)c1ccncc1	2	70*	3	2	nt	88*	-4
Oc1c(Cl)cc(CN2CCCCC2)c2cccnc12	nt	98*	7	nt	nt	92*	12
COc1ccc(C(=O)CN2C(=O)c3ccccc3S2(=O)=O)cc1	-4	72*	-3	-3	nt	56	-4
Cc1ccc(C)c(S(=O)(=O)N2CCN(C(=O)c3cncc(Br)c3)CC2)c1	nt	-18	3	nt	nt	nt	nt
C=CCn1c(SCc2cc(C(C)=O)ccc2OCC)nc2ccccc2c1=O	79*	65*	34*	84*	93*	79*	64*
